Consider 15 compounds from PubChem BioAssay.

Each structure is given as a SMILES string. For part of these data: Entries with a potency or affinity are not part of this list. Activity calls are given as the source filed them.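 How the source made its calls, unless noted: active means fitted half-maximal concentration within the tested dose range, moderate curve steepness, a statistically real signal drop, and little compound fluorescence or tag-binding interference; inactive means the rest.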

The target of experiment [1] is Cell division control protein 42 homolog (Homo sapiens) (UniProt P60953). As to the kind of experiment: inhibition of fluorescent GTP binding to constitutively active Cdc42 – biochemical, multiplex bead flow cytometry, Bodipy-FL-GTP, dose response (AID 1333). On the technique in general: A flow cytometer gives signals particle by particle.
Experiment [2] shares this target. Briefly: inhibition of fluorescent GTP binding to wildtype Cdc42 – biochemical, multiplex bead flow cytometry, Bodipy-FL-GTP, dose response (AID 1334;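 active means fitted half-maximal concentration within the tested range, moderate curve steepness, significant signal drop, and little compound fluorescence or bead-linkage interference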). Particulars: bead-based flow cytometry, Bodipy-FL-GTP binding to GST-Cdc42; at 100 µM (top of the series) unless noted.
Experiment [3] addresses GTPase HRas (Homo sapiens) (UniProt P01112). Briefly: Ras wt fluorescent GTP loading blockade – biochemical, wildtype, multiplex bead flow cytometry, dose response (AID 1335;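 active means fitted half-maximal concentration within 10 nM to 100 µM, steepness 0.5 to 2, significant signal drop, low assay interference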). Particulars: bead-based flow cytometry, Bodipy-GTP binding to GST-Ras; at 100 µM (top of the series) unless noted.
Experiment [4] relates to Ras-related protein Rab-7a (dog), GTP binding. Briefly: blockers of fluorescent GTP binding to Rab7 – biochemical, wildtype, multiplex bead flow cytometry, dose response (AID 1336; call rule not given here).
For experiment [5], the target named is Ras-related C3 botulinum toxin substrate 1 (Homo sapiens) (UniProt P63000). As to the kind of experiment: inhibition of wildtype Rac1 nucleotide loading – biochemical, multiplex bead flow cytometry, dose response (AID 1340;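 active means dose curve with midpoint inside tested range, moderate steepness, plateau gap beyond fit error, low compound glow and bead-link interference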). Particulars: GST-Rac1 beads, Bodipy-FL-GTP binding; at 100 µM (top of the series) unless noted.
The target of experiment [6] is GTPase HRas (Homo sapiens) (UniProt P01112). As to the kind of experiment: blockade of GTP loading onto mutant Ras – biochemical, activated mutant, multiplex bead flow cytometry, dose response (AID 1341;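 active means dose-response curve with midpoint inside the tested range, moderate steepness, significant amplitude and little compound fluorescence or bead-attachment interference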;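 further: GST-tagged constitutively activated Ras mutant immobilized on beads and multiplexed with other GTPases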).
Sequence of GTPase HRas (Homo sapiens) (P01112 whole entry, looked up): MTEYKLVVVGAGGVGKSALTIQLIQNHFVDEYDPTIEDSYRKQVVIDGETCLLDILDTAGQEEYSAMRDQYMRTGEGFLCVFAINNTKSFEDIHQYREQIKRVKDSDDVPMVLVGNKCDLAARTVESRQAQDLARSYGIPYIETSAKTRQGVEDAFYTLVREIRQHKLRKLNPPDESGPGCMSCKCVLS

Sequence of Cell division control protein 42 homolog (Homo sapiens) (P60953 whole entry, looked up): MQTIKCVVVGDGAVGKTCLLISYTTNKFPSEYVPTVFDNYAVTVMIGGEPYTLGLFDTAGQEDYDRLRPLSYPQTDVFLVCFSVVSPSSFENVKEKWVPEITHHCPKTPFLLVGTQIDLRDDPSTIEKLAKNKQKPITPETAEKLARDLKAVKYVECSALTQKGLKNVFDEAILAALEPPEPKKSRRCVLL

Consider `O=C(O)c1ccc(COc2ccc(F)cc2)o1`, for which the call in experiment [1], in experiment [4] and in experiment [6] was inactive. The same compound had a fluorescence, percent of control (lower = inhibition) in experiment [2] of 61.2%. Further, the GTP binding, percent of control in experiment [3] worked out at 87.5%. In experiment [5], the GTP binding signal, raw median fluorescence (lower = inhibition) (MCF (arbitrary fluorescence units)) stood at 35.

With `CCOc1cc(/C=C2\SC(=O)N=C2N)ccc1O`, the result in experiment [1], in experiment [4] and in experiment [6] was inactive. In experiment [2], the fluorescence, percent of control (lower = inhibition) turned out to be 40.7%. Also, the GTP binding, percent of control in experiment [3] worked out at 81%. For the same compound, in experiment [5], the GTP binding signal, raw median fluorescence (lower = inhibition) (MCF (arbitrary fluorescence units)) turned out to be 174.

With `CCCc1nc2oc3c(=O)[nH]cnc3c2c2c1CCCC2`, the outcome in experiment [1], in experiment [4] and in experiment [6] was inactive. This compound also showed a fluorescence, percent of control (lower = inhibition) in experiment [2] of 35.5%. The GTP binding, percent of control in experiment [3] stood at 79.1%. The same compound came in with a GTP binding signal, raw median fluorescence (lower = inhibition) (MCF (arbitrary fluorescence units)) in experiment [5] of 193.

On to `O=[N+]([O-])c1cc(-c2ncccn2)c([N+](=O)[O-])s1`, for which the compound was classed as inactive in experiment [1], in experiment [4] and in experiment [6]. This compound also returned a fluorescence, percent of control (lower = inhibition) in experiment [2] of 16.9%. This compound also showed a GTP binding, percent of control in experiment [3] of 70.3%. The compound further came in with a GTP binding signal, raw median fluorescence (lower = inhibition) (MCF (arbitrary fluorescence units)) in experiment [5] of 292.

Regarding `O=C1C2CC=CCC2C(=O)N1c1ncn[nH]1` (stereo not given), the call in experiment [1], in experiment [4] and in experiment [6] was inactive. In experiment [2], this compound had a fluorescence, percent of control (lower = inhibition) of 97.2%. In experiment [3], the GTP binding, percent of control amounted to 161%. This compound gave a GTP binding signal, raw median fluorescence (lower = inhibition) (MCF (arbitrary fluorescence units)) in experiment [5] of 189.

For `O=S1(=O)N=C(N(CCO)/N=C/c2ccccc2)c2ccccc21`, the call in experiment [1], in experiment [4] and in experiment [6] was inactive. In experiment [2], this compound yielded a fluorescence, percent of control (lower = inhibition) of 31.3%. The compound also came in with a GTP binding, percent of control in experiment [3] of 63.2%. This compound also registered a GTP binding signal, raw median fluorescence (lower = inhibition) (MCF (arbitrary fluorescence units)) in experiment [5] of 139.

`Cc1ccc(NS(=O)(=O)c2cc(NC(=O)c3ccc4c(c3)NC(=O)CS4)ccc2Cl)c(C)c1`: the outcome in experiment [1], in experiment [4] and in experiment [6] was inactive. For the same compound, the fluorescence, percent of control (lower = inhibition) in experiment [2] was determined as 36.1%. Further, the GTP binding, percent of control in experiment [3] was 86.2%. In experiment [5], this compound came in with a GTP binding signal, raw median fluorescence (lower = inhibition) (MCF (arbitrary fluorescence units)) of 282.

Turning to `COc1ccc2o/c(=N/NC(=O)c3cccs3)c(C(N)=O)cc2c1`, the call in experiment [1], in experiment [4] and in experiment [6] was inactive. In addition, the fluorescence, percent of control (lower = inhibition) in experiment [2] was determined as 28.1%. Also, the GTP binding, percent of control in experiment [3] was found to be 64.4%. Moreover, in experiment [5], the GTP binding signal, raw median fluorescence (lower = inhibition) (MCF (arbitrary fluorescence units)) amounted to 160.

`Cc1noc(NS(=O)(=O)c2ccc(NC(=O)CSc3nnc4c(n3)[nH]c3ccccc34)cc2)c1C`: the compound was called inactive in experiment [1], in experiment [4] and in experiment [6]. This compound came in with a fluorescence, percent of control (lower = inhibition) in experiment [2] of 21.2%. The compound also showed a GTP binding, percent of control in experiment [3] of 32.7%. Also, in experiment [5], the GTP binding signal, raw median fluorescence (lower = inhibition) (MCF (arbitrary fluorescence units)) worked out at 41.2.

Consider `CCCN(CC1CC1)C(=S)Nc1ccc(Oc2ccccc2)cc1`, for which the result in experiment [1], in experiment [4] and in experiment [6] was inactive. Also, in experiment [2], the fluorescence, percent of control (lower = inhibition) stood at 26.1%. The GTP binding, percent of control in experiment [3] turned out to be 81.4%. Further, the GTP binding signal, raw median fluorescence (lower = inhibition) (MCF (arbitrary fluorescence units)) in experiment [5] was 258.

Take `COc1ccc(S(=O)(=O)Cc2ccc(C(=O)N3CCN(c4cc(Cl)ccc4C)CC3)o2)cc1`: the compound was classed as inactive in experiment [1], in experiment [4] and in experiment [6]. The fluorescence, percent of control (lower = inhibition) in experiment [2] turned out to be 35.1%. The GTP binding, percent of control in experiment [3] came to 57.4%. For the same compound, the GTP binding signal, raw median fluorescence (lower = inhibition) (MCF (arbitrary fluorescence units)) in experiment [5] amounted to 148.

With `Cc1ccccc1OCCn1c(C)c(C(=O)O)c2ccccc21`, the result in experiment [1], in experiment [4] and in experiment [6] was inactive. The compound further registered a fluorescence, percent of control (lower = inhibition) in experiment [2] of 61.5%. The compound further gave a GTP binding, percent of control in experiment [3] of 205%. In experiment [5], this compound displayed a GTP binding signal, raw median fluorescence (lower = inhibition) (MCF (arbitrary fluorescence units)) of 64.3.

With `Cc1cc(C)c2sc(N(CCN(C)C)C(=O)c3cc(Cl)sc3Cl)nc2c1`, the compound was called inactive in experiment [1], in experiment [4] and in experiment [6]. In addition, the fluorescence, percent of control (lower = inhibition) in experiment [2] came to 33.6%. The compound further yielded a GTP binding, percent of control in experiment [3] of 78.8%. Moreover, the GTP binding signal, raw median fluorescence (lower = inhibition) (MCF (arbitrary fluorescence units)) in experiment [5] was found to be 283.

Turning to `CC(C)(C)C(=O)C#Cc1ccccc1`, the call in experiment [1], in experiment [4] and in experiment [6] was inactive. Besides, the fluorescence, percent of control (lower = inhibition) in experiment [2] was determined as 53.5%. In addition, the GTP binding, percent of control in experiment [3] is 203%. Besides, the GTP binding signal, raw median fluorescence (lower = inhibition) (MCF (arbitrary fluorescence units)) in experiment [5] was 55.8.

Turning to `COc1ccc2c(C)nc(N/C(N)=N/S(=O)(=O)c3ccc(C)cc3)nc2c1`, the compound was called inactive in experiment [1], in experiment [4] and in experiment [6]. The same compound showed a fluorescence, percent of control (lower = inhibition) in experiment [2] of 38.9%. Moreover, in experiment [3], the GTP binding, percent of control was 87.9%. In experiment [5], this compound returned a GTP binding signal, raw median fluorescence (lower = inhibition) (MCF (arbitrary fluorescence units)) of 272.
